Measurements: a collection of fitness landscapes (doi:10.1016/j.celrep.2020.107928)
Over roughly 81,000 sequences, “one-hybrid fitness for binding parS DNA” has its median near -0.17; the highest 2% begin near 0.51. For the sample, the highest values were picked, then their nearest neighbours and some sequences at random.

B1: Caulobacter ParB omega fusion; a variant is named by its letters at X, in order, B8GW30 (parent)
chain: MESVVVGEPGMSEGRRGLGRGLSALLGEVDAAPAQAPGEQLGGSREAPIEILQRNPDQPRRTFREEDLEDLSNSIREKGVLQPILVRPSPDTAGEYQIVAGERAWRAAQRAGLKTVPIMVRELDDLAVLEIGIIENVQRADLNVLEEALSYKVLMEKFERTQENIAQTIGKSXSHVANXMRLLXLPDEVQSYLVSGELTAXHARAIAAAADPVALAKQIIEGGLSVRETEALARKAPNLSAGKSKGGRPPRVKDTDTQALESDLSSVLGLDVSIDHRGSTGTLTITYATLEQLDDLCNRLTRGI

Variants of: B1
Experiment: one-hybrid fitness for binding parS DNA (scaled: cognate 1, non-cognate 0); higher = stronger binding
Settings: with parS DNA site
Procedure, shortened: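 Values were rescaled so that cognate is 1 and non-cognate is 0. Each is a fitness, the log change in a variant's read ratio to wild type from Illumina reads of plasmids before and after selection, with three replicate libraries pooled and variants under 10 reads dropped. Selection of the Caulobacter ParB libraries, four specificity codons randomised, used E. coli USO with a HIS3 reporter, site 19 bp from the promoter, on M9-minus-histidine with 0.1 mM IPTG and 5 mM 3-AT for 48 hours at 37°C.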

one-hybrid fitness for binding parS DNA, 0.848:
RNSC

one-hybrid fitness for binding parS DNA, 0.82:
RNQC

one-hybrid fitness for binding parS DNA, 0.213:
RYND

one-hybrid fitness for binding parS DNA, 0.987:
RYDS

one-hybrid fitness for binding parS DNA, 0.549:
RKFA

one-hybrid fitness for binding parS DNA, 0.261:
RVIM

one-hybrid fitness for binding parS DNA, 0.9:
RFKS

one-hybrid fitness for binding parS DNA, 0.344:
RVWM

one-hybrid fitness for binding parS DNA, 0.88:
RCPS

one-hybrid fitness for binding parS DNA, 0.904:
RVIG

one-hybrid fitness for binding parS DNA, 0.769:
RNGC

one-hybrid fitness for binding parS DNA, 0.892:
RFVS

one-hybrid fitness for binding parS DNA, 1:
RLAS

one-hybrid fitness for binding parS DNA, 0.306:
RVGM

one-hybrid fitness for binding parS DNA, 0.934:
RVGC

one-hybrid fitness for binding parS DNA, 0.785:
RNNT

one-hybrid fitness for binding parS DNA, 0.691:
RVPG

one-hybrid fitness for binding parS DNA, 0.85:
RFLC

one-hybrid fitness for binding parS DNA, 0.262:
RMPN

one-hybrid fitness for binding parS DNA, 0.798:
RNHC

one-hybrid fitness for binding parS DNA, 0.893:
RNRC

one-hybrid fitness for binding parS DNA, 0.975:
RYES

one-hybrid fitness for binding parS DNA, 0.563:
RWEG

one-hybrid fitness for binding parS DNA, 0.991:
RVYC

one-hybrid fitness for binding parS DNA, 0.235:
RNYN
RNCY

one-hybrid fitness for binding parS DNA, 0.819:
RQKT

one-hybrid fitness for binding parS DNA, 0.799:
RLKT

one-hybrid fitness for binding parS DNA, 0.328:
RQKF

one-hybrid fitness for binding parS DNA, 0.698:
RCPC

one-hybrid fitness for binding parS DNA, 0.628:
RSIT

one-hybrid fitness for binding parS DNA, 0.569:
RNWC

one-hybrid fitness for binding parS DNA, 0.927:
RKFS

one-hybrid fitness for binding parS DNA, 0.87:
RFCC

one-hybrid fitness for binding parS DNA, 0.361:
RNHY

one-hybrid fitness for binding parS DNA, 0.327:
RMIN

one-hybrid fitness for binding parS DNA, 0.926:
RMIC
RYEC

one-hybrid fitness for binding parS DNA, 0.254:
RVGF

one-hybrid fitness for binding parS DNA, 0.997:
RMIS

one-hybrid fitness for binding parS DNA, 0.556:
RWEC

one-hybrid fitness for binding parS DNA, 0.697:
RFWC

one-hybrid fitness for binding parS DNA, 0.357:
RFYN

one-hybrid fitness for binding parS DNA, 0.462:
RFQY

one-hybrid fitness for binding parS DNA, 0.498:
RNET

one-hybrid fitness for binding parS DNA, 0.49:
RVWY

one-hybrid fitness for binding parS DNA, 0.324:
RMIM

one-hybrid fitness for binding parS DNA, 0.348:
RYEN

one-hybrid fitness for binding parS DNA, 0.562:
RNDT

one-hybrid fitness for binding parS DNA, 0.966:
RVCC

one-hybrid fitness for binding parS DNA, 0.889:
RMPS

one-hybrid fitness for binding parS DNA, 0.958:
RVLC

one-hybrid fitness for binding parS DNA, 0.4:
RLVN

one-hybrid fitness for binding parS DNA, 0.965:
RVHC

one-hybrid fitness for binding parS DNA, 0.275:
RYEM

one-hybrid fitness for binding parS DNA, 0.203:
RVRH

one-hybrid fitness for binding parS DNA, 0.277:
HRSG

one-hybrid fitness for binding parS DNA, 0.441:
RFKN

one-hybrid fitness for binding parS DNA, 0.678:
RQVT

one-hybrid fitness for binding parS DNA, 0.925:
RFQC
RFHC

one-hybrid fitness for binding parS DNA, 0.725:
RMPC

one-hybrid fitness for binding parS DNA, 0.259:
RVLF

one-hybrid fitness for binding parS DNA, 0.901:
RYEG

one-hybrid fitness for binding parS DNA, 0.969:
RFRC

one-hybrid fitness for binding parS DNA, ≤ 0.2:
TPAQ
CKSG
LRFF
RCPH
RPPS
WVLG
AQAH
QPQI
RNLK
RNIP
RNRD
RNLR
RNYD
RNRH
VAHC
TAIS
PGSI
MKSG
AHRN
SQMR
IRKE
RNCR
RNSF
RNGF
RNSR
RNHQ
RNGK
QDYV
VSHT
KTMS
EVAF
DNWC
RNWR
RNQD
TLDS
ARHI
RLKR
RLVD
RLVP
RLKK
PSIF
TTMY
IRGH
RNDF
RNNE
PRSW
AEDR
SKLC
DKAA
NKAA
HLVN
EADC
DFQC
NFLC
RFWF
DFRC
RFWR
RFRP
DFLC
SDQF
ENRG
CYNT
LSAC
TCKK
CTYA
TRDK
NFCC
NFHC
DFYC
RFSD
RFCD
DFSC
DFHC
WVLH
GNCC
TRHF
VVNG
TLTV
PSGP
WTLF
RFVD
RFVH
VTDM
VYTF
PGDI
KILR
RKFP
RKAP
RKAD
QHMA
SVPY
WRWT
FLPQ
WSPS
QVPW
RLFD
RLAP
RLAH
QDER
QMYS
YWTY
IAWK
PACN
RQVH
RQKQ
RQVP
FSNE
TTGM
ILAP
ELIG
HFGL
DNSG
DNPA
RHIH
RPIT
REIT
YPCV
ALRC
TRWA
AHIG
RVSH
RVSD
RVQK
PWHI
EAGG
TACV
YPGR
TVMC
GENW
CIYR
METI
RVRP
RVLK
RVYQ
RVCP
MFWG
QASK
RCDK
QSQF
PAVG
THLD
KYFM
LVSM
LKVQ
LEMF
FCHS
SKPK
RMPF
RMPP
RMIL
RPPC
EAKD
TVNA
CNTL
RLKD
AHEK
MWPC
LAAP
QDYS
QTCI
PSAR
HTSF
AANC
RVPR
RVPQ
RVIK
HAGS
VNPV
WRYW
TQTI
FACF
RMPD
RMID
FTGR
QRNV
PRGY
VCNT
KCVG
DLRC
PRLY
RWEK
RWEF
RWEI
RWEM
RWEN
DQQE
CPRM
KRDI
DGLW
SLYE
NVQI
QQQV
WSWS
QFTQ
VLWE
PVLP
RYDD
RYNH
EDLC
ANQD
TARG
KMSG
RYEH
RYED
RYEK
RYEP

one-hybrid fitness for binding parS DNA, 0.772:
RYET

one-hybrid fitness for binding parS DNA, 0.458:
RLKN

one-hybrid fitness for binding parS DNA, 0.295:
RKFN

one-hybrid fitness for binding parS DNA, 0.481:
RVHY

one-hybrid fitness for binding parS DNA, 0.983:
RVQC

one-hybrid fitness for binding parS DNA, 0.935:
RFSC

one-hybrid fitness for binding parS DNA, 0.252:
RFKH

one-hybrid fitness for binding parS DNA, 0.434:
RNNY
RYEY

one-hybrid fitness for binding parS DNA, 0.977:
RVSC

one-hybrid fitness for binding parS DNA, 0.851:
RVRC
RLKS

one-hybrid fitness for binding parS DNA, 0.712:
RWES

one-hybrid fitness for binding parS DNA, 0.407:
RYDN

one-hybrid fitness for binding parS DNA, 0.223:
RLVH

one-hybrid fitness for binding parS DNA, 0.301:
RWEA

one-hybrid fitness for binding parS DNA, 0.358:
RNPC

one-hybrid fitness for binding parS DNA, 1.03:
RLFS
RLVS

one-hybrid fitness for binding parS DNA, 0.421:
RSPC

one-hybrid fitness for binding parS DNA, 0.719:
RNYC

one-hybrid fitness for binding parS DNA, 0.236:
RYEF

one-hybrid fitness for binding parS DNA, 0.736:
RNLC

one-hybrid fitness for binding parS DNA, 0.704:
RNCC

one-hybrid fitness for binding parS DNA, 0.872:
RYNS

one-hybrid fitness for binding parS DNA, 0.78:
RCIT

one-hybrid fitness for binding parS DNA, 0.867:
RFYC

one-hybrid fitness for binding parS DNA, 0.395:
RLFN

one-hybrid fitness for binding parS DNA, 0.284:
RNQN

one-hybrid fitness for binding parS DNA, 0.372:
RSPT

one-hybrid fitness for binding parS DNA, 0.314:
RVYM
RVHM

one-hybrid fitness for binding parS DNA, 0.832:
RKAS

one-hybrid fitness for binding parS DNA, 0.278:
RGIT
RVQM

one-hybrid fitness for binding parS DNA, 0.438:
RVCN

one-hybrid fitness for binding parS DNA, 0.963:
RVWC

one-hybrid fitness for binding parS DNA, 0.336:
RHPT

one-hybrid fitness for binding parS DNA, 0.581:
RHIT

one-hybrid fitness for binding parS DNA, 0.62:
RKAA

one-hybrid fitness for binding parS DNA, 0.523:
RNIC

one-hybrid fitness for binding parS DNA, 0.844:
RLVT
